Eight molecules from PubChem BioAssay (NCI) can be followed below.

Holding throughout (assay): NCI-60 one-dose screen, 48 h (100 = growth as untreated, 0 = no growth, -100 = all killed)
What all share (details): 10 µM unless noted

In assay [1] the test system is HT29 colon.
The subject of assay [2] is SNB-75 CNS.
The test system of assay [3] is SNB-19 CNS.
Assay [4] has as its system U251 CNS.
For assay [5], the system named is PC-3 prostate.
The subject of assay [6] is UACC-62 melanoma.
The test system of assay [7] is LOX IMVI melanoma.
The test system of assay [8] is SK-MEL-28 melanoma.
The test system of assay [9] is SK-MEL-2 melanoma.
In assay [10] the test system is EKVX NSCLC.
Assay [11] deals with SN12C renal.
For assay [12], the system named is UO-31 renal.
In assay [13] the test system is TK-10 renal.
For assay [14], the system named is ACHN renal.
Assay [15] concerns CAKI-1 renal.
Assay [16] deals with A498 renal.
The subject of assay [17] is CCRF-CEM leukemia.
Assay [18] concerns MOLT-4 leukemia.
Assay [19] has as its system SR leukemia.
Assay [20] relates to SK-MEL-5 melanoma.

Each structure is given as a SMILES string. About 83,000 compounds went through this panel and 20% of them were active in at least one assay; those are over-represented in the sample as a whole.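 Method: cells in 96-well plates; compound added at one concentration; 48 h incubation; percent growth measured; values under 10 scored active.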 Values without a mark were called inactive. Calls of active or inactive are those of the source.

Consider `Cn1[nH]cc(/C=N/C(N)=O)c1=O`, for which the growth in assay [1] is 115%; in assay [2], 106%; in assay [3] it was 106%; in assay [4], 103%; in [5], 108%; in assay [6], 105%. Also, the growth was 96.1% in assay [7]; 115% in assay [8]; 109% in assay [9]; 123% in assay [10]; 108% in assay [11]; 106% in assay [12]. Besides, the growth was 109% in assay [13]; 109% in assay [14]; 109% in assay [15]; 104% in [16]; 94.8% in assay [17]; 105% in assay [18]. Besides, the growth in assay [19] was 103%.
For the molecule `O=C1NCN(CCO)CN1`, the growth in assay [1] was 99.8%; in [2] it was 100%; in assay [3] it was 100%; in [4] it was 109%; in assay [20] it was 106%; in assay [6], 92.8%. The growth in assay [7] is 103%; in assay [8] it was 110%; in assay [9] it was 108%; in assay [10], 98.9%; in [11], 96.5%; in assay [12], 97.2%. Moreover, the growth in assay [13] was 107%; in assay [14], 104%; in assay [15], 92.8%; in assay [16], 106%; in assay [17], 99.7%; in [18], 121%.
On to `Fc1ccc([C@@H]2CCNC[C@H]2COc2ccc3c(c2)OCO3)cc1`, for which the growth in [1] is 14.9%; in [2], 57.6%; in assay [3], 80.2%; in [4] it was 70.3%; in assay [5], 53.6%; in assay [6] it was 57.5%. Moreover, the growth was 42.9% in [7]; 94.4% in [8]; 83.8% in [9]; 77.3% in [10]; 58.6% in [11]; 40.4% in [12]. In addition, the growth is 58.4% in assay [13]; 67% in assay [14]; 67% in assay [15]; 86.1% in [16]; 60.6% in assay [17]; 68.3% in assay [18].
Turning to `Clc1ccc(CCC(Cn2ccnc2)Sc2c(Cl)cccc2Cl)cc1` (stereo not drawn), the growth in assay [1] is 26.7%; in [2], 92.5%; in assay [3] it was 80.2%; in assay [4], 57.2%; in [5] it was 26.5%; in assay [6], 55%. In addition, the growth was 40.5% in [7]; 102% in assay [8]; 72.8% in assay [9]; 52.2% in assay [10]; 55.6% in assay [11]; 30.5% in assay [12]. Further, the growth was 52.4% in assay [13]; 65.4% in [14]; 43.3% in [15]; 73.7% in assay [16]; 35.1% in assay [17]; 34.6% in assay [18].
For the molecule `CCN1C2=C(SC(=S)C1=C1SC(C(=O)OC)=C(C(=O)OC)S1)SC(=Nc1ccc(OC)cc1)C2=O`, the growth in assay [1] is -6.07% (active); in assay [2], -16.1% (active); in [3], 4.72% (active); in assay [4], -32.5% (active); in [5] it was 2.92% (active); in [6] it was -76.8% (active). Moreover, the growth in assay [7] was -72.1% (active); in assay [8], -55% (active); in assay [9], -5.85% (active); in assay [10], 34.7%; in [11], -11.8% (active); in [12], -73% (active). Moreover, the growth was 30.3% in [13]; -74.3% (active) in assay [14]; -38.4% (active) in [15]; 46% in [16]; 4.67% (active) in [17]; 13.2% in [18]. Besides, in [19], the growth is 19.2%.
On to `Clc1cc(Cl)c(OCC#CI)cc1Cl`, for which the growth was 10.4% in assay [1]; 87.6% in assay [2]; 108% in [3]; 78.9% in assay [4]; 75.6% in assay [5]; 62.8% in assay [6]. In addition, the growth in assay [7] is -56% (active); in assay [8], 17.2%; in assay [9], 75.8%; in assay [10], 98.8%; in [11] it was 53.7%; in [12] it was 38.4%. In addition, the growth in [13] was 69.8%; in [14], 2.93% (active); in assay [15], 15.7%; in assay [16], 119%; in [17] it was 27.8%; in assay [18], 41.5%. In addition, the growth in assay [19] is 11.4%.
For the molecule `COc1cc(/C=C2\COc3ccc(O)c(O)c3C2=O)cc(OC)c1`, the growth in assay [1] was 3.57% (active); in assay [2] it was 26.5%; in assay [3], 11.2%; in assay [4] it was -19.3% (active); in [5] it was -3.29% (active); in assay [6] it was -86.3% (active). The growth in assay [7] was -66.2% (active); in assay [8], 14.1%; in [9], 86.5%; in assay [10], 56.4%; in assay [11], -89.7% (active); in assay [12], -95.6% (active). The growth in assay [13] is 16.3%; in assay [14], -85.7% (active); in [15] it was 4.89% (active); in assay [16] it was 112%; in assay [17], 3.2% (active); in [18], -24.3% (active). Besides, the growth in assay [19] is -13.6% (active).
In the case of `CC(C)c1nc(N(C)S(C)(=O)=O)nc(-c2ccc(F)cc2)c1/C=C/[C@@H](O)C[C@@H](O)CC(=O)O`, the growth was 104% in assay [1]; 107% in [2]; 115% in [3]; 61.7% in [4]; 69.3% in [5]; 102% in assay [6]. The growth in assay [7] was 81.3%; in assay [8], 107%; in assay [9] it was 97.8%; in assay [10] it was 91.2%; in assay [11] it was 96.2%; in [12] it was 75%. Further, the growth in assay [13] is 107%; in [14], 97.1%; in [15] it was 97.6%; in assay [16] it was 56.2%; in [17], 104%; in assay [18], 109%.
